Key:
Experiment in all cases: DAPPL (digital affinity profiling via proximity ligation, sequencing); 10 mM Tris-HCl pH 7.5, 50 mM NaCl, 1 mM DTT, 4% glycerol, room temperature, 30 min; GST-TFs on glutathione beads, 16-mer random dsDNA library, 0.1% formaldehyde crosslink after washing; high values mean tight binding
[1] = target: T1, FLI1 (Homo sapiens, UniProt Q01543 1-452); conditions: protein: recombinant; tags: N-terminal GST; dsDNA, one strand shown
T1 sequence: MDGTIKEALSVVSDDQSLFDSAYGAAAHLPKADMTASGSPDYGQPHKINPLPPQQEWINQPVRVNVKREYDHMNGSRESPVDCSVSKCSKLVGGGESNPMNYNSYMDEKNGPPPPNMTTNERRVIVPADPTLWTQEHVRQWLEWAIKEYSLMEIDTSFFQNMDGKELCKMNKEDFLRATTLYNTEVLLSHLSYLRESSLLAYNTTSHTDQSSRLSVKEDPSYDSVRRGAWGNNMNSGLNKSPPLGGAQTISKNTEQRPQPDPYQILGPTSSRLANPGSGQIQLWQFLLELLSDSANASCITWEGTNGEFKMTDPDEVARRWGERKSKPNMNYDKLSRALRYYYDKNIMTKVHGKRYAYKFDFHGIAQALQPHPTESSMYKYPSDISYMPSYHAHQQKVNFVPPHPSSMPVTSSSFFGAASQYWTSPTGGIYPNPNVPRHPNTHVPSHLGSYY
Outline: (§1)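 After expression in yeast as GST fusions, human transcription factors were bound to glutathione beads, DNA-barcoded and mixed with a tag-only sample. The pools were incubated with 200 nmole of a 16-mer random double-stranded DNA library in Tris/NaCl/DTT/glycerol buffer (30 min, room temperature), washed and crosslinked with 0.1% formaldehyde. Proximity ligation with BsaI/T4 ligase ran for 1 h at 37 °C, before PCR amplification and sequencing on an Illumina NextSeq500. Binding signal is a hexamer's read frequency for a factor divided by its frequency for the tag-only sample.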

[2] = target: T2, ELK1 (Homo sapiens, UniProt P19419 1-428); conditions: protein: recombinant; tags: N-terminal GST; dsDNA, one strand shown
T2 sequence: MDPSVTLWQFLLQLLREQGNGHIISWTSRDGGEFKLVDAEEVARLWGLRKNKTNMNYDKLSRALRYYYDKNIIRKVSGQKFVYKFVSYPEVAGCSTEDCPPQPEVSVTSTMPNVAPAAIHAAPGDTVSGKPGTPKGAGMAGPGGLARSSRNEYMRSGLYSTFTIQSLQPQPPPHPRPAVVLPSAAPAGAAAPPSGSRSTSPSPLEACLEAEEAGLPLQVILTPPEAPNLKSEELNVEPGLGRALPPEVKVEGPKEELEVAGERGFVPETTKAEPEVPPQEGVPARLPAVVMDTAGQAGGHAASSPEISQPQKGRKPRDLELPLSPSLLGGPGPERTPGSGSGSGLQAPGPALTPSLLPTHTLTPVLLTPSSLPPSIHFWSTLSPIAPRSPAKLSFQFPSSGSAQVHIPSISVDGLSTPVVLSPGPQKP
Outline: as §1

[3] = target: T3, GABPA (Homo sapiens, UniProt Q06546 1-454); conditions: protein: recombinant; tags: N-terminal GST; dsDNA, one strand shown
T3 sequence: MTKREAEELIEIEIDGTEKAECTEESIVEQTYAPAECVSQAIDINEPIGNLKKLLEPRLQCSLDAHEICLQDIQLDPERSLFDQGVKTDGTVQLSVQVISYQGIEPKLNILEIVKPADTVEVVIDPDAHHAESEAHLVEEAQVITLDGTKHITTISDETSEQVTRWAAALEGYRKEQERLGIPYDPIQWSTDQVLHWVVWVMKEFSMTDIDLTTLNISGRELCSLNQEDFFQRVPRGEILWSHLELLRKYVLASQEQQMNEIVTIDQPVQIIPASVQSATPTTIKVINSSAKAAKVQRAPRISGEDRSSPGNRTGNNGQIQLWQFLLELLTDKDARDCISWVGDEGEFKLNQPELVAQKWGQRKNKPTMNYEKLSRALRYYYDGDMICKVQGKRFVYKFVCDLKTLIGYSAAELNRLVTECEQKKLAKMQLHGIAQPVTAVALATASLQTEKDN
Outline: as §1

[4] = target: T4, ERG (Homo sapiens, UniProt P11308 1-479); conditions: protein: recombinant; tags: N-terminal GST; dsDNA, one strand shown
T4 sequence: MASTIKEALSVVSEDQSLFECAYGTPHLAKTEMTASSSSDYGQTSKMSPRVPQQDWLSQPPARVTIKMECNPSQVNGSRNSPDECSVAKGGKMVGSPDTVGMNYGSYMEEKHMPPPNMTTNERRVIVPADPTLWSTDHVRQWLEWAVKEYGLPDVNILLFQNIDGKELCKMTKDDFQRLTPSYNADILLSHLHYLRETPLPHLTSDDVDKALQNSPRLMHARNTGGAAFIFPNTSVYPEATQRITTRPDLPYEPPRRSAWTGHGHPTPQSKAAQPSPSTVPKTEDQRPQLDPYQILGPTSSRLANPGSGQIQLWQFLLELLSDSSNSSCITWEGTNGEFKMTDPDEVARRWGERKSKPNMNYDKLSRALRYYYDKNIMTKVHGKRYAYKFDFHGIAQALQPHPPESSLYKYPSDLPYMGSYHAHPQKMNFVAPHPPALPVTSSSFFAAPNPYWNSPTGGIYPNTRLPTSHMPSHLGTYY
Outline: as §1

[5] = target: ELF1 (Homo sapiens, UniProt P32519 1-619); conditions: protein: recombinant; tags: N-terminal GST; dsDNA, one strand shown
Outline: as §1

[6] = target: T5, EHF (Homo sapiens, UniProt Q9NZC4 1-300); conditions: protein: recombinant; tags: N-terminal GST; dsDNA, one strand shown
T5 sequence: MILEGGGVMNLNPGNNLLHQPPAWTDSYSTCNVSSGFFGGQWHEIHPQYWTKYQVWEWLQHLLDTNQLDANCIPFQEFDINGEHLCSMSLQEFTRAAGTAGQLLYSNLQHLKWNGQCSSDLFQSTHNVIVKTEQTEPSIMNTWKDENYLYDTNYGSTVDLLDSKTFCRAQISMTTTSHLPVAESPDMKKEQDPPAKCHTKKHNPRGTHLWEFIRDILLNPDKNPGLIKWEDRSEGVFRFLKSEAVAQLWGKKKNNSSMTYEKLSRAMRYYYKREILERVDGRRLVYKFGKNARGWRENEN
Outline: as §1

[7] = target: SPI1 (Homo sapiens, UniProt P17947 1-270); conditions: protein: recombinant; tags: N-terminal GST; dsDNA, one strand shown
Outline: as §1

[8] = target: SPIB (Homo sapiens, UniProt Q01892 1-262); conditions: protein: recombinant; tags: N-terminal GST; dsDNA, one strand shown
Outline: as §1

[9] = target: T6, ELK3 (Homo sapiens, UniProt P41970 1-407); conditions: protein: recombinant; tags: N-terminal GST; dsDNA, one strand shown
T6 sequence: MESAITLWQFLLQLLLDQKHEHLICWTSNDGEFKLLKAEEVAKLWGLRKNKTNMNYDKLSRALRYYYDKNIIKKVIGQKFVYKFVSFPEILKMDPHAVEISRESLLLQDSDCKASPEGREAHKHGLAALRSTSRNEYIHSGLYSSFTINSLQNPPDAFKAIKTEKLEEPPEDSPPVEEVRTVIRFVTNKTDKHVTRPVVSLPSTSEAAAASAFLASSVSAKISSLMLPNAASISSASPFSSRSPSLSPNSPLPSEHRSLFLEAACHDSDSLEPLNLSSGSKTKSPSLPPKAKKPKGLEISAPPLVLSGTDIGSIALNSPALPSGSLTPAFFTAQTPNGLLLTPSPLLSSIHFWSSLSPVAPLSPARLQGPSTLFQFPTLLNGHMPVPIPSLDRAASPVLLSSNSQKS
Outline: as §1

[10] = target: T7, FEV (Homo sapiens, UniProt Q99581 1-238); conditions: protein: recombinant; tags: N-terminal GST; dsDNA, one strand shown
T7 sequence: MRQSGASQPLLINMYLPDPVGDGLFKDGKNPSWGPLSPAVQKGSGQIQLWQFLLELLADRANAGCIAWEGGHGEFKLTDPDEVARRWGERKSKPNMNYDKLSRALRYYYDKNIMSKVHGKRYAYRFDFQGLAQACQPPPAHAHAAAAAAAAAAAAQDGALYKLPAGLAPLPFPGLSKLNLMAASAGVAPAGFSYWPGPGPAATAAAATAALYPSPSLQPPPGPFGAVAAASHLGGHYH
Outline: as §1

[11] = target: ETV5 (Homo sapiens, UniProt P41161 1-510); conditions: protein: recombinant; tags: N-terminal GST; dsDNA, one strand shown
Outline: as §1

[12] = target: HSF1 (Homo sapiens, UniProt Q00613 1-529); conditions: protein: recombinant; tags: N-terminal GST; chain copies: 3; dsDNA, one strand shown
Outline: as §1

[13] = target: T8, SPIC (Homo sapiens, UniProt Q8N5J4 1-248); conditions: protein: recombinant; tags: N-terminal GST; dsDNA, one strand shown
T8 sequence: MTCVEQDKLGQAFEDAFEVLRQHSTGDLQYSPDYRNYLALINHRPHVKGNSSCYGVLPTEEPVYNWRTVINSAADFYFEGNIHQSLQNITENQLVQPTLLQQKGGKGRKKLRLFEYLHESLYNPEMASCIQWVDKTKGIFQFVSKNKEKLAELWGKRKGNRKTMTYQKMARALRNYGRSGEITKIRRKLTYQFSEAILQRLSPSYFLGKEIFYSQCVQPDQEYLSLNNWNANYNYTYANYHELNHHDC
Outline: as §1

[14] = target: ELF4 (Homo sapiens, UniProt Q99607 1-663); conditions: protein: recombinant; tags: N-terminal GST; dsDNA, one strand shown
Outline: as §1

[15] = target: T9, ELK4 (Homo sapiens, UniProt P28324-2 1-405); conditions: protein: recombinant; tags: N-terminal GST; dsDNA, one strand shown
T9 sequence: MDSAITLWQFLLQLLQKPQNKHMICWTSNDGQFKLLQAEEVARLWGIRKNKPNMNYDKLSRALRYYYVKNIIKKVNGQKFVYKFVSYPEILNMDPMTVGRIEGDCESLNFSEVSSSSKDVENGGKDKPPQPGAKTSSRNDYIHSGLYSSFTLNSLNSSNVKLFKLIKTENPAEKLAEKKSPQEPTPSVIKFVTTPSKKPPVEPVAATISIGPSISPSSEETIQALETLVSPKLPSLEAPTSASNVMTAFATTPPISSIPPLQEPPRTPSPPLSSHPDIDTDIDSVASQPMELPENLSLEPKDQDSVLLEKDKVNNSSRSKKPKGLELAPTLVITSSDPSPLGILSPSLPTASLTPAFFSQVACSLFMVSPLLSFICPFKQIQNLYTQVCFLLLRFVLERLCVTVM
Outline: as §1

[16] = target: T10, ETV2 (Homo sapiens, UniProt O00321 1-342); conditions: protein: recombinant; tags: N-terminal GST; dsDNA, one strand shown
T10 sequence: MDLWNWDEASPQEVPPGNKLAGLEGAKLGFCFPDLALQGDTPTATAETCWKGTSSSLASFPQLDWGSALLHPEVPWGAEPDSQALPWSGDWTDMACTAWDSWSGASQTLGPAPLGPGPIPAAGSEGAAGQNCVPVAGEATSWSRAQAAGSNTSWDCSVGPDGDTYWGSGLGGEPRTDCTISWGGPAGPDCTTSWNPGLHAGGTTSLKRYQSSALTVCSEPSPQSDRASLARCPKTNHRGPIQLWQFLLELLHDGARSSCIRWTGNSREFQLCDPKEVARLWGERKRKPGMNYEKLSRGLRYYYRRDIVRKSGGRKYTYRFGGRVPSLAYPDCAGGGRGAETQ
Outline: as §1

[17] = target: T11, ELF3 (Homo sapiens, UniProt P78545 1-371); conditions: protein: recombinant; tags: N-terminal GST; dsDNA, one strand shown
T11 sequence: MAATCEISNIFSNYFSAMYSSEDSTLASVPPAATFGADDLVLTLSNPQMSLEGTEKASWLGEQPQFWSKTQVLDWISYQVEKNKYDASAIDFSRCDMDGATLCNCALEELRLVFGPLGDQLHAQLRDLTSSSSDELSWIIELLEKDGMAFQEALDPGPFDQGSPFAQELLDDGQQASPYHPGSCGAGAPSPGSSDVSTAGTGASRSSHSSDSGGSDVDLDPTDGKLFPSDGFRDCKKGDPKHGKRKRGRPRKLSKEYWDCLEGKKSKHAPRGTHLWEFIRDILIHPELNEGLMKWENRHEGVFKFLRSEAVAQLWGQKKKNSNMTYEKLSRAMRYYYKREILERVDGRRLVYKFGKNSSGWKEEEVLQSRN
Outline: as §1

[18] = target: ETV1 (Homo sapiens, UniProt P50549 1-477); conditions: protein: recombinant; tags: N-terminal GST; dsDNA, one strand shown
Outline: as §1

Sequence of SPIB (Q01892 whole entry): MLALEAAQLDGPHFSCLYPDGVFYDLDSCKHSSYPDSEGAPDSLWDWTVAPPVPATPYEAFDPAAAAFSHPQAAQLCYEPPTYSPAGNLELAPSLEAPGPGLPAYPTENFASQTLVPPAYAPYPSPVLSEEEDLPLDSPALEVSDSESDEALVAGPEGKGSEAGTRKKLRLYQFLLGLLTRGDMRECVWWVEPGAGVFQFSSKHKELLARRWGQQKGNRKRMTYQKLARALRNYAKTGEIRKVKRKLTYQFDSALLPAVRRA
Sequence of ETV1 (P50549 whole entry): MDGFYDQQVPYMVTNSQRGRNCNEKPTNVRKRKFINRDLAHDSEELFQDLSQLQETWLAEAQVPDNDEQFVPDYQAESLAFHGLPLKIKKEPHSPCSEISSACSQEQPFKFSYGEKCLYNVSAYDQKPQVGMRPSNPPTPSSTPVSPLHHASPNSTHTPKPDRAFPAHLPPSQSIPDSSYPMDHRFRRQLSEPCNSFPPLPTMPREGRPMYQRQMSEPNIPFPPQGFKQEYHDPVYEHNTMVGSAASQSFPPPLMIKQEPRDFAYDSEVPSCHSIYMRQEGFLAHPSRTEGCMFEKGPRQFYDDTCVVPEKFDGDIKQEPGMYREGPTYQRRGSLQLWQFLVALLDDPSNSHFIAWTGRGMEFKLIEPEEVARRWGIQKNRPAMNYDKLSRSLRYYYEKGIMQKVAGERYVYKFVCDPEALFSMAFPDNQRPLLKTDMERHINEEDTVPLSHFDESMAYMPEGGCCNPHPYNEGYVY
Sequence of ELF1 (P32519 whole entry): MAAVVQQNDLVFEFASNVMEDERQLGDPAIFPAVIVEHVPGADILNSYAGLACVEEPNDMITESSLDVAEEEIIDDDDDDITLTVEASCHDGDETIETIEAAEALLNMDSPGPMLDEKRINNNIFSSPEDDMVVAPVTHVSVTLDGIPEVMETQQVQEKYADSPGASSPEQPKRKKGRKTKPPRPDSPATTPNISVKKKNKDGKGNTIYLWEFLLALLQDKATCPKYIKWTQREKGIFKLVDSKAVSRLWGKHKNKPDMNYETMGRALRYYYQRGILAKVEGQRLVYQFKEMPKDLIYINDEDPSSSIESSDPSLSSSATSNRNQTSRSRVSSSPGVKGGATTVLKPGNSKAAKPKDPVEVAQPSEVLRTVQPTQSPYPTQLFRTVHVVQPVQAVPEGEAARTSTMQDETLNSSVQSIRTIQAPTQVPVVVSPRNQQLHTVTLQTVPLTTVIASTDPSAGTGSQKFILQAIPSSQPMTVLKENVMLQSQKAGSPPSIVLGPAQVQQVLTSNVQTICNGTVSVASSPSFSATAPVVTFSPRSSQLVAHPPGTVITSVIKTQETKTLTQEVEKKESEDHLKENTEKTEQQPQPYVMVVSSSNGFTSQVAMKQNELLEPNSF
Sequence of ETV5 (P41161 whole entry): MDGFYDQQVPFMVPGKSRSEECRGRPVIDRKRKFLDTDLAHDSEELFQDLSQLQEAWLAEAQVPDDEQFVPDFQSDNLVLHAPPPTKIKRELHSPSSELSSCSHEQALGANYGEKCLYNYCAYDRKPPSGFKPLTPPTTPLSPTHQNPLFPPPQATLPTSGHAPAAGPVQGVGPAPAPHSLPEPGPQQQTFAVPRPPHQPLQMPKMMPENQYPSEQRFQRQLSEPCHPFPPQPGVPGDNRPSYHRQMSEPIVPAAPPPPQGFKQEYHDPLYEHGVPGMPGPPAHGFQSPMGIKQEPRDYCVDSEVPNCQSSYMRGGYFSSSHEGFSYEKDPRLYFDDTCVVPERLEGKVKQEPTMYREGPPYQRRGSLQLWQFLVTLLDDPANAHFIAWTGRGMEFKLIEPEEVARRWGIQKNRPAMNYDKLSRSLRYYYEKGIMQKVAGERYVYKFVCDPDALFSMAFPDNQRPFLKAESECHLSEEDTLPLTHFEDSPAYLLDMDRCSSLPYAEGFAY
Sequence of HSF1 (Q00613 whole entry): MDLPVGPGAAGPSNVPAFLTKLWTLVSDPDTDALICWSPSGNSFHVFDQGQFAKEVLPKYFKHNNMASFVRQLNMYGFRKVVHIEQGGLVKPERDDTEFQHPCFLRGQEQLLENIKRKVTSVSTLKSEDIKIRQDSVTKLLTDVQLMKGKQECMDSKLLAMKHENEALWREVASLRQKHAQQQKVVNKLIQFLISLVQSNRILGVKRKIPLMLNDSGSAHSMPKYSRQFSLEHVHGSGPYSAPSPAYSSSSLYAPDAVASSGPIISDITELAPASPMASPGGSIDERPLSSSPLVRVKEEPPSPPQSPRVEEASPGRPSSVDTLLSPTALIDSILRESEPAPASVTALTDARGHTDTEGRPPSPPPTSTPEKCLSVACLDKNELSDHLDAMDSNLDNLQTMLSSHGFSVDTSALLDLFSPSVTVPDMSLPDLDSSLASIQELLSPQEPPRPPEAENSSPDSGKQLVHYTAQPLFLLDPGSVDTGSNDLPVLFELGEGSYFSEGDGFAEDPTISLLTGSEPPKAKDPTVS
Sequence of ELF4 (Q99607 whole entry): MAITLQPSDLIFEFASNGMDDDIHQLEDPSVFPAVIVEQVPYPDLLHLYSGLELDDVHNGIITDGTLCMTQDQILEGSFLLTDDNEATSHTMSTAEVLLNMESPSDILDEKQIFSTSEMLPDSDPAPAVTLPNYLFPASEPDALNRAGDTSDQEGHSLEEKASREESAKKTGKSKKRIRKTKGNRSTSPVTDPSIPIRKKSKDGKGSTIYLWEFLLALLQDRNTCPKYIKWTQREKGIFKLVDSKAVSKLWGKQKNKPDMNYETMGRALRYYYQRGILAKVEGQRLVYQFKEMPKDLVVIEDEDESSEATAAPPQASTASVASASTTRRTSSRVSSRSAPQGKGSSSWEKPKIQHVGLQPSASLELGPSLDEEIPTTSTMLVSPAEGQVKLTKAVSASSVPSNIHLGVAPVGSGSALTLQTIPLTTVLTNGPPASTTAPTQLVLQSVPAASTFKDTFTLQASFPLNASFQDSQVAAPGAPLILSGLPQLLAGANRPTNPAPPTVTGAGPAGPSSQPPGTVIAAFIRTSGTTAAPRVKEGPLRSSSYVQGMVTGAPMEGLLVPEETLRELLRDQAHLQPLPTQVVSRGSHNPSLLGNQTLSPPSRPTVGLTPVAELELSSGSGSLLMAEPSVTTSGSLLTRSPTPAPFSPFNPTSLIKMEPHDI

Sequence	binding signal [1]	binding signal [2]	binding signal [3]	binding signal [4]	binding signal [5]	binding signal [6]	binding signal [7]	binding signal [8]	binding signal [9]	binding signal [10]	binding signal [11]	binding signal [12]	binding signal [13]	binding signal [14]	binding signal [15]	binding signal [16]	binding signal [17]	binding signal [18]
GACCTG	1.19 fold enrichment (6-mer frequency, TF over GST control)	1.26 fold enrichment (6-mer frequency, TF over GST control)	1.19 fold enrichment (6-mer frequency, TF over GST control)	1.26 fold enrichment (6-mer frequency, TF over GST control)	1.27 fold enrichment (6-mer frequency, TF over GST control)	1.28 fold enrichment (6-mer frequency, TF over GST control)	1.26 fold enrichment (6-mer frequency, TF over GST control)	1.17 fold enrichment (6-mer frequency, TF over GST control)	1.35 fold enrichment (6-mer frequency, TF over GST control)	1.32 fold enrichment (6-mer frequency, TF over GST control)	1.28 fold enrichment (6-mer frequency, TF over GST control)	1.01 fold enrichment (6-mer frequency, TF over GST control)	1.24 fold enrichment (6-mer frequency, TF over GST control)	1.28 fold enrichment (6-mer frequency, TF over GST control)	1.29 fold enrichment (6-mer frequency, TF over GST control)	1.45 fold enrichment (6-mer frequency, TF over GST control)	1.2 fold enrichment (6-mer frequency, TF over GST control)	1.21 fold enrichment (6-mer frequency, TF over GST control)
CTCGCC	1.16 fold enrichment (6-mer frequency, TF over GST control)	1.38 fold enrichment (6-mer frequency, TF over GST control)	1.26 fold enrichment (6-mer frequency, TF over GST control)	1.21 fold enrichment (6-mer frequency, TF over GST control)	1.25 fold enrichment (6-mer frequency, TF over GST control)	1.19 fold enrichment (6-mer frequency, TF over GST control)	1.17 fold enrichment (6-mer frequency, TF over GST control)	1.24 fold enrichment (6-mer frequency, TF over GST control)	1.25 fold enrichment (6-mer frequency, TF over GST control)	1.21 fold enrichment (6-mer frequency, TF over GST control)	1.23 fold enrichment (6-mer frequency, TF over GST control)	1.06 fold enrichment (6-mer frequency, TF over GST control)	1.2 fold enrichment (6-mer frequency, TF over GST control)	1.29 fold enrichment (6-mer frequency, TF over GST control)	1.31 fold enrichment (6-mer frequency, TF over GST control)	1.32 fold enrichment (6-mer frequency, TF over GST control)	1.43 fold enrichment (6-mer frequency, TF over GST control)	1.26 fold enrichment (6-mer frequency, TF over GST control)
